# Test results as given in PubChem BioAssay (NCI).
# About 83,000 compounds went through this panel and 20% of them were active in at least one assay; those are over-represented in the sample as a whole.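 Activity criterion: percent growth below 10, measured after cells in 96-well plates were exposed to a single compound concentration for 48 hours.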 Values without a mark were called inactive. Active and inactive are the calls of the source.
# What was measured:
# Assay in all cases: NCI-60 one-dose screen, 48 h (100 = growth as untreated, 0 = no growth, -100 = all killed)
# Settings in all cases: 10 µM unless noted
# SK-MEL-2 melanoma = system: SK-MEL-2 melanoma
# EKVX NSCLC = system: EKVX NSCLC
# SN12C renal = system: SN12C renal
# UO-31 renal = system: UO-31 renal
# TK-10 renal = system: TK-10 renal
# ACHN renal = system: ACHN renal
# CAKI-1 renal = system: CAKI-1 renal
# A498 renal = system: A498 renal
# CCRF-CEM leukemia = system: CCRF-CEM leukemia
# MOLT-4 leukemia = system: MOLT-4 leukemia
# SR leukemia = system: SR leukemia
# OVCAR-8 ovarian = system: OVCAR-8 ovarian
# OVCAR-5 ovarian = system: OVCAR-5 ovarian
# OVCAR-4 ovarian = system: OVCAR-4 ovarian
# SK-OV-3 ovarian = system: SK-OV-3 ovarian
# IGROV1 ovarian = system: IGROV1 ovarian
# OVCAR-3 ovarian = system: OVCAR-3 ovarian
# HS 578T breast = system: HS 578T breast
# NCI/ADR-RES ovarian = system: NCI/ADR-RES ovarian
SMILES,growth (SK-MEL-2 melanoma),growth (EKVX NSCLC),growth (SN12C renal),growth (UO-31 renal),growth (TK-10 renal),growth (ACHN renal),growth (CAKI-1 renal),growth (A498 renal),growth (CCRF-CEM leukemia),growth (MOLT-4 leukemia),growth (SR leukemia),growth (OVCAR-8 ovarian),growth (OVCAR-5 ovarian) [%],growth (OVCAR-4 ovarian),growth (SK-OV-3 ovarian),growth (IGROV1 ovarian),growth (OVCAR-3 ovarian),growth (HS 578T breast),growth (NCI/ADR-RES ovarian)
CN1C(=O)C(C2=NNC(c3ccccc3C(=O)O)C2)C(=O)N(C)C1=O (stereo not given),98.9%,102%,97.2%,86.5%,96.9%,106%,86.6%,90.8%,96%,93.8%,101%,103%,94.6,99%,90.9%,106%,110%,93.6%,108%
CC(=O)C1CCC2C3CC(C)=C4CC(O)CCC4(C)C3CCC12C (stereo not given),94.8%,79.5%,99.2%,87.7%,110%,94.8%,97.4%,113%,92.4%,80%,89.9%,106%,112,93.4%,112%,104%,113%,103%,101%
CCOC(=O)C1C(=O)C=C(c2ccccc2)CC1c1sc(N(C)Cc2ccccc2)nc1Cl (stereo not given),84.4%,87.9%,94.3%,76.1%,107%,95.3%,68.7%,107%,84%,71.1%,81.4%,89.2%,107,90.7%,87.4%,110%,102%,76.2%,94.6%
Cc1nn(-c2cccc(Cl)c2)c(C)c1N=Nc1ccc(Br)cc1,102%,87.5%,94.4%,86.5%,90.1%,92%,86.7%,83%,97.3%,98.9%,92.7%,97.4%,94.1,94.5%,92.3%,100%,112%,96.6%,105%
O=C(Nc1ccc(-n2ccc3c(NC(=O)c4ccccc4)nccc32)cc1)c1ccc(N2CCOCC2)c(C(F)(F)F)c1,21%,65.6%,41.8%,0.765% (active),27.6%,32.5%,25.6%,68.9%,26.9%,30.5%,0.458% (active),23.6%,56.8,59.8%,30.3%,27.2%,15.7%,50%,29%
CCCCCCCCCCCCCCCC1=NC(C)(C)CN1C(C)C,-67.9% (active),5.51% (active),-36.3% (active),-57.5% (active),-74.2% (active),-58.3% (active),-45.4% (active),63.4%,-56.3% (active),-59.8% (active),-49.7% (active),-16.8% (active),56.2,24.3%,-6.62% (active),-32.9% (active),-43.2% (active),-31.6% (active),-22% (active)
Clc1cccc(CNc2c3ccccc3nc3ccccc23)c1,77.3%,27.2%,23.6%,16%,52.1%,15.7%,28.2%,-3.08% (active),18.1%,1.13% (active),-3.9% (active),31.1%,32.4,18.8%,63.9%,16.5%,57.7%,53.7%,26.3%
CCC(=O)NC1=C(Cl)C(=O)C(NC(=O)CC)=C(Cl)C1=O,111%,129%,101%,2.01% (active),50.5%,21.2%,103%,130%,-42.7% (active),-41.3% (active),-55.1% (active),99.3%,107,-98.5% (active),99.9%,116%,-94.5% (active),135%,101%
CC(C)(C)OC(=O)N1CCCN(CCNc2nccc(-c3c(-c4cccc(O)c4)nc4sccn34)n2)S1(=O)=O,103%,112%,82.7%,74.5%,121%,66.6%,49.4%,127%,75.8%,90.8%,77.3%,96.8%,114,108%,69.5%,79.5%,119%,109%,99%
CN1C(=O)N(C)C2C1NN=c1s/c(=C\c3ccc(Br)cc3)c(=O)n12 (stereo not given),52.7%,50%,50.2%,53.4%,60.4%,43.2%,38.6%,20.2%,10.3%,40.3%,13.5%,33.7%,56.8,61.6%,29.5%,48.1%,0.921% (active),11.6%,17%
